From PubChem BioAssay AID2796 (The Scripps Research Institute Molecular Screening Center, 2010) come the findings set out here.

Screen size: about 320,000 compounds; about 8,000 (2.5%) were called active. Shown is part of a subset that was picked to be rich in actives. A number with no mark means an inactive call. Cut-off read from the data, not from the text of the source: active = activation above about 47%; inactive = the rest.

Aryl hydrocarbon receptor (Homo sapiens), sequence (P35869 whole entry, looked up): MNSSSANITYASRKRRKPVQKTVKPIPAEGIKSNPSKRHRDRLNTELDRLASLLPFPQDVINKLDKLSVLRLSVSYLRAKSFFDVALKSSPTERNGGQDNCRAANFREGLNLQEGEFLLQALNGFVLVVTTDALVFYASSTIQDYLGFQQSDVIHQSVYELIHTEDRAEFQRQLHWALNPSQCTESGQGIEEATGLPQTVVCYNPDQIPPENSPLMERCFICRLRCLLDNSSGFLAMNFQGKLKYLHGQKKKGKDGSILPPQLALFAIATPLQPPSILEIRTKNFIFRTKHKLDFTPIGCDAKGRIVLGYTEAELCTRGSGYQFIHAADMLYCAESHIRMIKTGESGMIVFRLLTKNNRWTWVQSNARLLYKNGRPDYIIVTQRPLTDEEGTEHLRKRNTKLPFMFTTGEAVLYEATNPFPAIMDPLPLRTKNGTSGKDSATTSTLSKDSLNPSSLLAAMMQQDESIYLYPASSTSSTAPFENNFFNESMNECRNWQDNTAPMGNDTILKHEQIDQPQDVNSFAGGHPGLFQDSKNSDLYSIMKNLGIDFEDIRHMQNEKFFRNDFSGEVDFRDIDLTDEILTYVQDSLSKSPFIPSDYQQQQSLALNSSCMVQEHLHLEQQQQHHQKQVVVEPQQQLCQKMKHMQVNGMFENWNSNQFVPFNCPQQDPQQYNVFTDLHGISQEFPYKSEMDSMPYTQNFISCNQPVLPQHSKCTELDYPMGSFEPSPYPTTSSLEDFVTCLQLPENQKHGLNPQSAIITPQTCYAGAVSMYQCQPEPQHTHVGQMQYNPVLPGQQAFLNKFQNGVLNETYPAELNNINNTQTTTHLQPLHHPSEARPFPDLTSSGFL

The assay addresses Aryl hydrocarbon receptor (Homo sapiens) (UniProt P35869). The experiment in a line: AHR activators, primary screen, cell-based, luminescence, luciferase reporter, human (AID 2796).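 Note: 0% = vehicle wells and 100% = reference agonist.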 As to conditions: AHR-responsive luciferase reporter cells, at 5 µM, active compounds read high. (In general: A reporter such as luciferase makes a cellular process visible.)
In the case of `O=C(c1c(F)cccc1Cl)N1CCN(S(=O)(=O)c2ccc3c(c2)OCCCO3)CC1`, the activation was -0.63%.

As to `O=C(NCCc1ccc(Cl)cc1Cl)c1cc([N+](=O)[O-])c[nH]c1=O`, the activation is 6.38%.

As to `CCNC(=S)N(CCc1c(C)[nH]c2ccc(C)cc12)Cc1ccco1`, the activation is 59.4% (active).

As for `CCOCCn1c(-c2ccccc2)nc2ccccc21`, the activation was -0.77%.

Regarding `CCn1c(=O)c(C(=O)NCc2ccc3c(c2)OCO3)c(O)c2ccccc21`, the activation was 1.55%.

Regarding `COc1ccc(/C=N/Nc2ccccc2C(=O)O)cc1`, the activation was 3.83%.

As to `CCCCc1ccc(NS(=O)(=O)c2cccc(C(=O)N3CCCN(C)CC3)c2)cc1`, the activation is -1.46%.

Consider `CCCc1cc(=O)[nH]c(SCC(=O)N2C(C)CCCC2C)n1` (stereo not given), for which the activation is 0.47%.

Take `CCCCN(CC(=O)NC(C)(C)C)C(=O)C(=O)Nc1ccc2c(c1)OCCO2`: the activation is 7.49%.

Turning to `Cc1ccccc1CN1CCC(C(=O)Nc2ccc(Oc3cccnc3)cc2)CC1`, the activation is 1.47%.

For the compound `Cn1c(=NC(=O)c2cnccn2)sc2ccccc21`, the activation was 13.9%.

With `CCOC(=O)Cc1csc(SCc2cc(=O)oc3cc(O)ccc23)n1`, the activation was -1.46%.

As for `O=C(C[n+]1cc(Br)cc2ccccc21)c1ccc(F)cc1`, the activation was 58.6% (active).

With `COc1cc2ccccc2cc1C(=O)Nc1ccncc1`, the activation is 5.1%.

For the compound `COc1ccc(CNC(=O)CNC(=O)c2sc3ccccc3c2Cl)cc1OC`, the activation was -3.5%.

In the case of `CCn1nc(C)c(/C=N/NC(=O)Cc2ccc(Cl)cc2)c1C`, the activation was 56.2% (active).

`COc1cc(OC)c(C(=O)NCc2ccc3c(c2)OCO3)cc1OC`: the activation is 14%.

As to `COC(=O)c1cc(C(=O)OCC(=O)Nc2cc(C)on2)cc([N+](=O)[O-])c1`, the activation is 0.26%.

With `COc1ccc2[nH]c(C(=O)N/N=C/c3cc(OC)c(OC)c(OC)c3)cc2c1`, the activation is 30.9%.

As to `O=[N+]([O-])c1ccc2nc(-c3ccccn3)[nH]c2c1`, the activation is 3.58%.

On to `COc1ccc(-c2csc(NC(=O)COC(=O)c3ccc(Br)o3)n2)cc1`, for which the activation was 15.7%.

Regarding `O=C(CSc1nnc(SCc2ccc(F)cc2)s1)Nc1ccc(C(=O)O)cc1`, the activation was -0.59%.

Consider `COc1cc(C)ccc1OCC(=O)OCC(=O)c1ccc[nH]1`, for which the activation was -3.4%.

As to `COc1ccc(C(=O)O)cc1S(=O)(=O)NC1CCN(Cc2ccccc2)CC1`, the activation is -0.69%.

Turning to `COc1ccc(Nc2ncnc3ccc(Br)cc23)c(OC)c1`, the activation was 52.9% (active).

Turning to `O=C(N/N=C/c1ccc2c(c1)OCO2)C(=O)N1CCCC1`, the activation is 38.1%.

For `COc1cccc(-c2cc(C(=O)N3CCN(c4ccccc4OC)CC3)no2)c1`, the activation was 2.67%.

`Cc1ccc(C(=O)N(CC(=O)NC2CCCC2)c2ccc(F)cc2)s1`: the activation was 2.22%.

Regarding `Cn1c(N)c(C(=O)COC(=O)c2ccc3ccccc3c2)c(=O)n(C)c1=O`, the activation is -1.74%.

As to `COc1ccc(-c2csc(Cc3nc(O)cs3)n2)cc1`, the activation is 47.5% (active).

Regarding `CCSc1nnc(-c2cc3c(s2)-c2ccccc2CC3)o1`, the activation was 62.1% (active).

For the compound `Cc1cccc(Nc2nc(NCCO)nc(N3CCCC3)n2)c1`, the activation was 19.5%.

For the compound `Brc1ccc2c(c1)[C@H]1OCC[C@H]1[C@@H](c1cccs1)N2`, the activation is 77.4% (active).

Regarding `CCOC(=O)C1CCN(C(=O)CN2C(=O)NC(C)(c3ccc4cc(OC)ccc4c3)C2=O)CC1` (stereo not given), the activation is 0.29%.

On to `CSC1=N/C(=C\C=C\c2cccs2)C(=O)S1`, for which the activation was 8.97%.

As to `CCOC(=O)CCc1c(C)c(C#N)c2[nH]c3ccccc3n2c1=O`, the activation is 4.77%.

Regarding `COc1ccc2c(c1)c(C(=O)N/N=C/c1cccs1)c(C)n2C`, the activation was 72.6% (active).

For `Cc1cc(Nc2ccc(N3CCOCC3)cc2)c2cccc(C)c2n1`, the activation was 8.99%.

Regarding `C[N+](C)(CCCCCC[N+](C)(C)CCCN1C(=O)c2cccc3cccc(c23)C1=O)CCCN1C(=O)c2cccc3cccc(c23)C1=O`, the activation was 4.39%.

Consider `Cc1cc(Cl)ccc1OCCCC(=O)Nc1cccc(-n2cnnn2)c1`, for which the activation was 2.58%.

In the case of `O=C(Nc1ccc2oc(-c3ccc4ccccc4c3)nc2c1)c1cccs1`, the activation was 33.5%.

As for `COc1cccc(NC(=O)CSc2nnc(-c3cccnc3)o2)c1`, the activation was 29.8%.

Regarding `COc1ccc(C(=O)Nc2cccc(S(C)(=O)=O)c2)cc1`, the activation was 67.2% (active).

Take `CCC(=O)Nc1ccc2nn(-c3ccc(F)cc3)nc2c1`: the activation was 31.9%.

As for `O=C(COC(=O)c1cccc(Cl)c1)NC1CCCCCCC1`, the activation is 0.68%.

For the compound `Cc1nc(COc2cc3oc(=O)cc(C)c3cc2Cl)cs1`, the activation was 48.1% (active).

As to `CN1C(=O)/C(=N/OC(=O)c2ccccc2Br)c2ccccc21`, the activation was -2.06%.

`CCc1ccccc1NC(=S)N(CCN1CCCCCC1)Cc1ccco1`: the activation is 0.79%.

As for `CN(C)c1ccnc(Nc2ccc(F)cc2)c1C#N`, the activation was 10.8%.

On to `O=c1cc(Cn2nnc(-c3ccc(Cl)cc3)n2)nc2sccn12`, for which the activation is 3.29%.

Consider `NS(=O)(=O)c1ccc2nc(NC(=O)CS(=O)(=O)c3ccc(F)cc3)sc2c1`, for which the activation is 8.79%.

Regarding `O=C(Nc1ccccc1)c1ccc2nsnc2c1`, the activation is 60.2% (active).

Take `COc1ccc(NS(=O)(=O)c2cc(NC(=O)c3ccc(S(=O)(=O)N(C)C)cc3)ccc2N2CCOCC2)cc1`: the activation was 0.52%.

For the compound `CSc1ncccc1C(=O)Nc1ccc2c(c1)OCO2`, the activation was 32.3%.

Turning to `Cc1nn(Cc2ccc(Cl)cc2)c(Cl)c1/C=N/NC(=O)CNc1ccccc1F`, the activation was 25%.

As to `Cc1cc(=O)[nH]c(N/N=C/c2ccc3c(c2)OCCO3)n1`, the activation was 14.6%.

With `CCCc1cc(=O)oc2c(C)c(OCC(=O)Nc3ccccn3)ccc12`, the activation was 2.02%.

Take `Cc1cc(NC(=O)COC(=O)COc2ccc(Cl)cc2C)c([N+](=O)[O-])cc1C`: the activation is 4.86%.

With `NC(=O)c1cc2ccccc2o/c1=N/NC(=O)c1cccc(F)c1`, the activation was 52.6% (active).

With `O=c1[nH]n(-c2ccc([N+](=O)[O-])cc2)c(=O)c2ccccc12`, the activation is 1.45%.

For the compound `CN(C(=O)COC(=O)Cn1cnc2c1c(=O)n(C)c(=O)n2C)C1(C#N)CCCCC1`, the activation is -0.97%.

For the compound `Cc1ccc(NC2CCCN(C(=O)CCc3cn[nH]c3)C2)cc1C` (stereo not given), the activation was 11.1%.

Take `O=C(Nc1cccc(-n2cnnn2)c1)c1cccnc1`: the activation is 4.54%.

For `O=C(Nc1ccncc1)c1ccc(Cl)c([N+](=O)[O-])c1`, the activation was 0.64%.

As to `O=C(/C=C/c1ccccc1)N/C(=C/c1ccccc1)C(=O)Nc1ccccc1O`, the activation is 74.4% (active).

On to `CCCNC(=S)NC1CC2CCCC(C1)N2CC(C)C` (stereo not given), for which the activation was 2.13%.

For `O=C(CN1CCN(c2nc(-c3ccccc3)cs2)CC1)NCc1ccc2c(c1)OCO2`, the activation is 0.54%.

With `CCCN(C(=O)CSc1nnc(N)s1)c1c(N)n(Cc2ccccc2)c(=O)[nH]c1=O`, the activation was 0.7%.

Turning to `CC1CCN(C(=O)C2CCN(S(=O)(=O)N3CCC4(CC3)OCCO4)CC2)CC1`, the activation is 0.37%.

For the compound `CCCCCc1ccc(-c2ccc(C(=O)O)cc2)nc1`, the activation is -9.97%.

On to `COc1ccccc1C(=O)Nc1ccccc1C(=O)Nc1ccccc1`, for which the activation was 18.5%.

Regarding `CCC(C)NCC(=O)Nc1ccc([N+](=O)[O-])cc1C(=O)Nc1ccccc1F` (stereo not given), the activation was 104% (active).

In the case of `Cc1ccc2nc(C)cc(N/N=C/c3ccc(F)cc3)c2c1`, the activation is 10.9%.

For `Cc1cnc(C(=O)OCC(=O)Nc2ccc(Cl)cc2Cl)cn1`, the activation was 2.01%.

As for `CCc1ccc(NC(=O)C(=O)N/N=C(\C)CC(=O)NCCOC)cc1`, the activation is 8.77%.

Consider `C=CCOc1c(Br)cc(/C=N\n2nnnc2N)cc1OC`, for which the activation is 115% (active).

Consider `CC(=O)NCC(=O)N(C)C(C(=O)Nc1ccc2c(c1)OCCO2)c1ccccc1` (stereo not given), for which the activation is 15%.

Turning to `COc1cccc(N2C(=O)CN(Cc3ccccc3)C2=S)c1`, the activation was 1.66%.

For `CC(=O)Oc1ccc(C(=O)Nc2nccs2)cc1`, the activation is 1.87%.

Turning to `COc1ccc(OCC(=O)Nc2cc(C)c(Cl)cc2OC)c([N+](=O)[O-])c1`, the activation was 3.52%.

On to `Cc1csc(=Nc2ccccc2)n1CCO`, for which the activation is 4.51%.

Consider `COCc1cc(C)nc(SCC(=O)Nc2cccc(C)c2)c1C#N`, for which the activation is 2.83%.

Take `Fc1cccc(CSc2nnc3ccc(-c4ccncc4)nn23)c1`: the activation was 4.81%.

Take `CCC(CC)COC(=O)C1=C(C)NC(=O)NC1c1ccc([N+](=O)[O-])cc1` (stereo not given): the activation was -3.02%.

`O=C(c1ccc(=O)oc1)N1CCC(C(O)(c2ccccc2)c2ccccc2)CC1`: the activation is 0.25%.

`CCCCOc1ccc(CSC(=N)N)cc1[N+](=O)[O-]`: the activation is 15%.

For the compound `Cc1ccc(Cl)cc1NC(=O)C1CCCN(c2cnccn2)C1` (stereo not given), the activation was 80% (active).

For the compound `COCCN(C(=O)c1ccccc1F)c1c(N)n(Cc2ccccc2)c(=O)[nH]c1=O`, the activation was 0.27%.

In the case of `CCn1c(SCC(=O)NC2CC2)nnc1-c1ccccc1OC`, the activation is 14.6%.

`CN(C)Cc1c(C#N)c2ccccc2n1C`: the activation is 1.2%.

`CCc1nc2sc(C(=O)O)c(N)c2c2c1CCCC2`: the activation is 0.64%.

On to `O=C1NC(c2ccccc2)CCC1(Cl)Cl` (stereo not given), for which the activation was 0.32%.

With `Cc1cccc(OCC(O)CN2CCN(CCN3C(=O)c4cccc5cccc(c45)C3=O)CC2)c1C` (stereo not given), the activation was 1.57%.

Turning to `C/C(=N\NC(=O)CNc1cccc2ccccc12)c1ccc(Br)s1`, the activation is 91.4% (active).

For `CCc1ccc2oc(-c3ccc(N)cc3)nc2c1`, the activation is 78.3% (active).
